From PubChem
EBV LMP1 NFkB: EBV LMP1-driven NF-kappaB luciferase reporter inhibitors, primary screen, cell-based, luminescence, single point. inhibition, % at 12.5 µM. actives 0.69% (n = 350,000). LMP1-induced NF-kappaB luciferase reporter cells. AID 504558, 2011; in the data active = inhibition above about 41%;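 note: 0% = neutral control wells and 100% = reference inhibitor control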
EWS-Fli inh: EWS/Fli-driven NR0B1 reporter inhibitors, primary screen, A673 cells, NR0B1 luciferase, luminescence, MLPCN library. inhibition, % at 12.6 µM. actives 0.67% (n = 350,000). viability-normalised;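 active = mean inhibition of at least 50% after viability correction, with every replicate also passing that limit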;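 note: firefly luciferase signal divided by Alamar Blue viability fluorescence both relative to DMSO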
LGR2 antag: inhibitors of bursicon-induced LGR2 CRE-luciferase signal, primary screen, cell-based, HEK293, CRE-luciferase reporter, bursicon stimulation; Drosophila bursicon receptor LGR2 (rickets); bursicon-stimulated, 4 h; inhibition, % at 9.99 µM; actives 0.35% (n = 380,000);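 active = drop in luminescence signal, shown as inhibition above about 50% in the replicate tests, limit read from the data, passing the limit was not always enough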;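 note: agonist challenge used bursicon conditioned medium at about half maximal strength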
TWEAK-Fn14 inh: inhibitors of TWEAK-Fn14 signaling, primary screen, luciferase reporter cells, uHTS | actives 2% (n = 360,000) | TWEAK-stimulated Fn14 reporter cells, luciferase luminescence, 8 h | inhibition, % at 10 µM; in the data active = inhibition above about 50%
TROY NFkB inh: inhibitors of TROY-driven NF-kB signaling, primary screen, Q293 LMP1-TROYcd cells, NF-kB luciferase, uHTS; inhibition, % at 10 µM; Q293 LMP1-TROYcd NF-kB luciferase reporter, 4 h; AID 1347056, 2019; actives 0.98% (n = 360,000);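 active = compounds whose plate-normalised and pattern-corrected inhibition of the luciferase reporter signal at the single screening dose is 50% or more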
* hit, by the source's call. Shown are actives, neighbours in structure and some others; about 2.6% of the full set was active somewhere.

Results for O=C(N/N=C/c1ccc[nH]1)c1ccccc1OCc1ccc(F)cc1 ?
EBV LMP1 NFkB: 4.6; EWS-Fli inh: 2.1; LGR2 antag: -9.2; TWEAK-Fn14 inh: -13.1; TROY NFkB inh: 10.8

What do the screens show for `CCCCCCCCCc1nc2sc3c(c2c(=O)n1NC(=O)c1ccccc1[N+](=O)[O-])CC(C)(C)OC3`?
EBV LMP1 NFkB: -3.5; EWS-Fli inh: -4.5; LGR2 antag: 3.1; TWEAK-Fn14 inh: 49.1; TROY NFkB inh: 58.2*

What do the screens show for `Cc1ccccc1N1C(=O)C(Oc2ccc(Cl)cc2)C1CNCCCOC(C)C` (stereo not drawn)?
EBV LMP1 NFkB: 1.7; EWS-Fli inh: 1.1; LGR2 antag: 11.3; TWEAK-Fn14 inh: -9.9; TROY NFkB inh: -5.2

Results for C[C@@H]1CN([C@H](C)CO)C(=O)c2cc(C3=CCCC3)cnc2O[C@@H]1CN(C)C(=O)Nc1cccc(F)c1 ?
EWS-Fli inh: 4.2; LGR2 antag: 2.6

What do the screens show for `Cc1ccccc1-c1cnc2c(c1)C(=O)N([C@@H](C)CO)C[C@@H](C)[C@H](CN(C)Cc1ccncc1)O2`?
EWS-Fli inh: -8.9; LGR2 antag: 26.8

What do the screens show for `BrC(=C\c1ccccc1)/C=N/Nc1ccc2nncn2n1`?
EBV LMP1 NFkB: -4.2; EWS-Fli inh: -3.1; LGR2 antag: -15.6; TWEAK-Fn14 inh: -12.2; TROY NFkB inh: -34.1

Results for O=C(c1[nH]c(C(F)(F)F)nc1-c1ccccc1)N1CCN(c2cccc(C(F)(F)F)n2)CC1 ?
EWS-Fli inh: 54.6*; LGR2 antag: -3.6; TWEAK-Fn14 inh: 5.1; TROY NFkB inh: -0.6

How did Cc1cccnc1NC(=O)c1ccc(S(=O)(=O)NCc2ccco2)cc1 do in these assays?
EBV LMP1 NFkB: -0.9; EWS-Fli inh: 3.9; LGR2 antag: 1.7; TWEAK-Fn14 inh: -8.7; TROY NFkB inh: -2.2

How did O=C(c1ccccc1)c1cnc(-c2ccc(Cl)cc2)s1 do in these assays?
EBV LMP1 NFkB: -34.4; TWEAK-Fn14 inh: 61.7*; TROY NFkB inh: 14.7

How did C[C@@H]1CN([C@@H](C)CO)C(=O)Cc2cc(NS(=O)(=O)c3cn(C)cn3)ccc2O[C@H]1CN(C)C(=O)Nc1ccc2c(c1)OCO2 do in these assays?
EWS-Fli inh: -11.1; LGR2 antag: -7.6

Results for O=C(/C=C/c1cnc2ccccc2n1)NC12CC3CC(CC(C3)C1)C2 ?
EBV LMP1 NFkB: -46.4; LGR2 antag: 34.5; TWEAK-Fn14 inh: 72.7*; TROY NFkB inh: 70.5*

How did CN(C)c1ccc(-c2ccnc3c2CC(C)(C(=O)NCc2cccs2)O3)cc1 (stereo not drawn) do in these assays?
EWS-Fli inh: 47.0; LGR2 antag: -4.5; TWEAK-Fn14 inh: 16.9; TROY NFkB inh: 11.7

Results for CCOC(=O)CN(C(=O)CSc1nnc(-c2ccncc2)n1CCCN(C)C)c1ccccc1 ?
EBV LMP1 NFkB: -14.3; TWEAK-Fn14 inh: -0.3; TROY NFkB inh: -10.8

Results for C[C@@H]1CCCCO[C@H](CN(C)S(=O)(=O)c2ccc(F)cc2)[C@H](C)CN([C@@H](C)CO)C(=O)c2cc(NC(=O)CCC(F)(F)F)ccc2O1 ?
EWS-Fli inh: 4.5; LGR2 antag: -5.2

Results for Cc1ccccc1CN1C(=O)/C(=C\c2ccc(C(=O)NCCN3CCOCC3)cc2)Sc2ccccc21 ?
EBV LMP1 NFkB: 7.4; EWS-Fli inh: 19.6; LGR2 antag: -1.7; TWEAK-Fn14 inh: 29.8; TROY NFkB inh: 45.8

Results for O=[N+]([O-])c1ccc(O)c(/C=N/Nc2ccccn2)c1 ?
EBV LMP1 NFkB: 46.7*; EWS-Fli inh: 20.3; LGR2 antag: 23.6; TWEAK-Fn14 inh: -26.3; TROY NFkB inh: 16.3

What do the screens show for `CCOC(=O)COc1ccc2ccccc2c1/C=C/[N+](=O)[O-]`?
EBV LMP1 NFkB: 11.8; EWS-Fli inh: 22.1; LGR2 antag: 104.5*; TWEAK-Fn14 inh: 31.9; TROY NFkB inh: 20.5

What do the screens show for `COc1ccccc1CNC(=O)c1oc2ccc(S(=O)(=O)N3CCCC3)cc2c1C`?
EBV LMP1 NFkB: 3.8; TWEAK-Fn14 inh: 23.6; TROY NFkB inh: -11.9

How did Fc1ccc2nc(Nc3nc4cc5c(cc4s3)OCCO5)sc2c1 do in these assays?
EBV LMP1 NFkB: -33.5; LGR2 antag: -51.5; TWEAK-Fn14 inh: 45.2; TROY NFkB inh: 62.4*

Results for O=C(Nc1nccs1)c1sc2cc(Cl)ccc2c1Cl ?
EBV LMP1 NFkB: -2.8; TWEAK-Fn14 inh: 101.5*; TROY NFkB inh: -104.7

How did O=C(N[C@H](C(=O)N1CCC[C@H]1C(=O)NCc1ccccc1)c1ccccc1)C1CCCC1 do in these assays?
EWS-Fli inh: 4.2; LGR2 antag: -9.0

How did CCCNC(=O)C1(C)CCCN(Cc2ccc(-c3ccccc3)o2)C1 (stereo not drawn) do in these assays?
EWS-Fli inh: 3.8; LGR2 antag: 24.0; TWEAK-Fn14 inh: 70.1*; TROY NFkB inh: 2.1

What do the screens show for `COc1ccc(NC(=O)Nc2cccc3c2O[C@@H](CN(C)Cc2ccc4c(c2)OCO4)[C@@H](C)CN([C@H](C)CO)C3=O)cc1`?
LGR2 antag: 5.9

What do the screens show for `COc1ccc(S(=O)(=O)N(C)C[C@H]2OCCCC[C@H](C)Oc3ccc(NC(=O)Nc4c(C)noc4C)cc3C(=O)N([C@@H](C)CO)C[C@H]2C)cc1`?
EWS-Fli inh: -12.8; LGR2 antag: -3.5

What do the screens show for `Nc1c(C(=O)NCCN2CCOCC2)c2nc3ccccc3nc2n1CCc1ccccc1`?
EBV LMP1 NFkB: 14.9; TWEAK-Fn14 inh: 13.6; TROY NFkB inh: 69.1*

What do the screens show for `O=C(Nc1nccs1)c1sc2ccccc2c1Cl`?
EBV LMP1 NFkB: -4.1; TWEAK-Fn14 inh: 67.0*; TROY NFkB inh: -0.4

How did C=CCn1c(-c2ccc(N)cc2)nc2ccccc21 do in these assays?
EBV LMP1 NFkB: -39.9; EWS-Fli inh: -72.6; LGR2 antag: -67.4; TWEAK-Fn14 inh: -37.3; TROY NFkB inh: -37.4

How did CC(=O)NCCc1ccc(C(=O)COC(=O)c2cccs2)cc1 do in these assays?
EBV LMP1 NFkB: -6.7; EWS-Fli inh: -30.3; TWEAK-Fn14 inh: 60.6*; TROY NFkB inh: 48.0

How did O=C(N[C@H]1CC[C@H](CC(=O)N2CCCCC2)O[C@H]1CO)c1ccccn1 do in these assays?
EWS-Fli inh: -3.2; LGR2 antag: -2.0

What do the screens show for `CC(C)(O)C#Cc1cccc(-c2nc(C(=O)N[C@@H]3CCN(Cc4ccccc4)C3)cc3c2[C@H](CCO)N(S(=O)C(C)(C)C)C3)c1` (stereo partly drawn)?
EWS-Fli inh: -1.6; LGR2 antag: -17.5

How did C[n+]1c(-c2ccccc2)cc2c(=Cc3ccccc3)c3ccccc3n21 do in these assays?
EBV LMP1 NFkB: 30.4; EWS-Fli inh: 52.7*; LGR2 antag: inconclusive; TWEAK-Fn14 inh: 73.9*; TROY NFkB inh: 27.6

What do the screens show for `CC=Cc1ccc2n(c1=O)C[C@H]1[C@H](CO)[C@@H](C(=O)N(C)C)[C@@H]2N1CCc1ccccc1` (mixture of isomers)?
EWS-Fli inh: 1.7; LGR2 antag: 11.4
